96 compounds from ChEMBL document CHEMBL3988442, “University of Dundee, Small-Polar-MMV Screening Library” (2021) can be followed below.

In all, about 38,000 compounds went through this assay and about 1,200 (3.2%) showed an effect of 50% or more. The median lay at about -58%. For the sample, strong results were picked, then their nearest neighbours and some compounds at random.

The test deals with Plasmodium falciparum. The test is described as follows: Calibr Malaria Delayed Death Assay SOP. It counts as functional, organism-based. The arrangement: scale not given: in the data most compounds retested in dose-response had high values. The conditions noted are these: concentration 4.99e-06 (unit not given; other assays of the set use mol/L).
As for `COc1ccc(NC(=O)N(CCO)Cc2ccsc2)cc1`, the “Percent Effect” value is given as -36.74%.
On to `Fc1ccc(OCCCNC2=NCCCN2)cc1.I`, for which the “Percent Effect” value was 2.763%.
`Cc1cc(C(=O)NCc2cccnc2N2CCCC(O)C2)c(C)o1` (stereo unspecified): the “Percent Effect” value was -87.63%.
With `CC(C)C(NC(=O)N1CCS(=O)(=O)CC1)c1ccccc1Cl` (stereo unspecified), the “Percent Effect” value is -66.72%.
As for `O=C(Cc1c[nH]c2ncccc12)NCC(O)c1ccsc1` (stereo unspecified), the figure is -112.4%; as for `O=c1n(Cc2ccccc2F)nc2ncccn12`, -19.66%.
With `NCC1Cc2cc(-c3nccc(N4CCC(O)CC4)n3)cc(Cl)c2O1` (stereo unspecified), the “Percent Effect” value is 79.64%.
Take `Cc1cc(-c2cc(S(=O)(=O)N3C[C@H](C4CC4)[C@@H](N)C3)c(C)s2)[nH]n1`: the “Percent Effect” value is recorded as 61.47%.
Consider `CCn1cnnc1CNC(=O)c1cc(F)ccc1OC`, for which the “Percent Effect” value is on record as -155.2%.
In the case of `Nc1nc2c(c(NC(=O)Nc3ccc(Cl)c(Cl)c3)n1)CCCC2`, the “Percent Effect” value is given as -65.1%.
With `CNC(=O)Cn1c(CO)cnc1SCc1ccccc1Cl`, the “Percent Effect” value was -84%.
Turning to `CCc1nc(C2CCCN2Cc2cnc(C)cn2)no1` (stereo unspecified), the “Percent Effect” value is -15.63%.
For the compound `Cc1nc(CN2CCC23CCN(Cc2ccoc2)CC3)cs1`, the “Percent Effect” value was 35.85%.
Take `Cc1nc(NCC23CCCN2CCC3)cc(C2CCCNC2)n1` (stereo unspecified): the “Percent Effect” value came out at -55.92%.
Consider `Cc1cccc(N2CCCC3(C2)CN(c2nncs2)CCO3)c1` (stereo unspecified), for which the “Percent Effect” value is recorded as -92.55%.
In the case of `CN1CCC(N(Cc2ccco2)S(=O)(=O)c2ccc(Br)cc2Cl)CC1`, the “Percent Effect” value is recorded as 73.43%.
As for `COc1ccc(CC(C)(O)CNC(=O)c2cccs2)cc1` (stereo unspecified), the figure is 88.99%.
In the case of `COCCC(=O)N1CC2(CCN(Cc3ccncc3)CC2)C1`, the “Percent Effect” value is -37.67%.
With `COCCNc1cc(C)nn2cnnc12`, the “Percent Effect” value is reported as -138.9%.
As for `O=C1N(Cc2cccc(F)c2F)CCCC1(O)CNC1CCCC1` (stereo unspecified), the figure is 59.35%; as for `CCn1nc2c(cc1=O)CN(CCOc1ccccc1C#N)CC2`, -106.3%.
In the case of `CC(=O)Nn1ccc2c(nnc3c(-c4ccc(F)cc4)cnn32)c1=O`, the “Percent Effect” value is reported as -66.29%.
Turning to `Cc1cccc(CN2CCc3ncnc(N4CCN(C)CC4)c3CC2)n1.O=C(O)C(F)(F)F.O=C(O)C(F)(F)F`, the “Percent Effect” value is recorded as -236.1%.
As to `COc1ccsc1C(=O)NCCN1CCOCC1`, the “Percent Effect” value is -115.8%.
`CC(C)c1cc(NC(=O)CN2CCC(N3CCCCC3)CC2)on1`: the “Percent Effect” value was found to be -41.68%.
As for `Cc1ccc(-c2cccc(N3CCC(NC4CCOCC4)CC3)c2)cc1`, the figure is -119.9%.
As for `COCCn1ccnc1CN1CCc2[nH]cnc2C1c1cccc(O)c1` (stereo unspecified), the figure is -80.26%; as for `CC(=O)Nc1ccn(Cc2ccccc2)n1`, -105.1%; as for `CC(C)c1cccc(S(=O)(=O)NCCCN2CCC(O)CC2)c1`, 31.74%.
Consider `COCc1n[nH]/c(=N/C(=O)COc2cnc(C)cc2O)s1`, for which the “Percent Effect” value is -11.35%.
Turning to `CCN1CCN(c2ccc(F)cc2C(C)NCc2ccnn2C)CC1` (stereo unspecified), the “Percent Effect” value is on record as 75.25%.
On to `CC(C)N1CCC2(CC1)C(=O)N(c1cccnc1)c1c(F)cccc12.Cl`, for which the “Percent Effect” value is given as 48.28%.
`CC(=O)N1CCCC1c1cccc(Cc2ccccc2Cl)n1` (stereo unspecified): the “Percent Effect” value was -62.89%.
As for `O=C(Nc1cccnc1N1CCSCC1)c1ccc2c(c1)CCC2`, the figure is -3.12%.
For the compound `CCC(CC)C(=O)NCCC(=O)N1CCN(c2ccccn2)CC1`, the “Percent Effect” value is given as -127.9%.
On to `Cc1nn(CC(=O)N2CCN(Cc3cnn(C)c3C)CC2)cc1Cl`, for which the “Percent Effect” value was -81.13%.
Consider `O=S1(=O)CCN2C(=N1)Oc1ccc(S(=O)(=O)N3CCCC3)cc12`, for which the “Percent Effect” value is given as -88.45%.
In the case of `Cc1ccc(N2CCc3ncnc(N(C)C)c3CC2)nn1`, the “Percent Effect” value is on record as -119.5%.
As for `O=C(O)C(F)(F)F.O=S(=O)(C1CC1)N1CCO[C@H]2[C@H](Oc3cccnc3)CC[C@@H]21`, the figure is -58.06%.
As for `CNc1cc(C)nc(N2C[C@H](NC(=O)C3CCOCC3)[C@@H](C3CC3)C2)n1`, the figure is -47.54%.
As for `Cc1ccc(CN2CC[C@@]3(O)CCN(S(=O)(=O)N(C)C)C[C@H]3C2)cc1C`, the figure is 52.24%; as for `CCn1cc(CNCC(c2ccc(Cl)cc2)n2cccn2)cn1` (stereo unspecified), 59.81%; as for `CCC(=O)N1CCCC1c1csc(Nc2cnccn2)n1` (stereo unspecified), -46.83%.
With `CCC[C@@H]1CN(C(=O)c2ccccc2-c2ncc[nH]2)C[C@H]1N(C)C`, the “Percent Effect” value is listed as -89.87%.
In the case of `CC1CCC(NS(=O)(=O)CC(=O)NCC2CCC2)CC1` (stereo unspecified), the “Percent Effect” value is -74.87%.
Turning to `CCN1CCCC1CN(CCN(C)C)S(=O)(=O)c1ccc(C#N)cc1` (stereo unspecified), the “Percent Effect” value was 58.03%.
In the case of `OC(CN1CCOCC1)c1cc(Cl)ccc1Cl` (stereo unspecified), the “Percent Effect” value stood at -41.91%.
As for `Cn1ccnc1CN1CCC(c2ccnc(-c3cccc(O)c3)c2)C1` (stereo unspecified), the figure is 27.57%; as for `O=C(CNc1cc(-n2cnnn2)ccc1F)NCc1ccccc1`, -22.04%; as for `CSc1nccn1-c1cccc(C(=O)NCCN2CCS(=O)(=O)CC2)c1`, -149.1%.
Consider `O=C(O)C(F)(F)F.O=C(O)C(F)(F)F.c1cc2c(cc1CN1C[C@@H]3COC[C@@H](N4CCCC4)[C@@H]3C1)OCO2`, for which the “Percent Effect” value is reported as 41.71%.
In the case of `COCCN(C)C[C@@H]1CN(C(=O)C(C)(C)c2ccccc2)C[C@@H]1CO`, the “Percent Effect” value is 29.59%.
In the case of `CNS(=O)(=O)c1cccc(C(C)NCc2cccc(O)c2)c1` (stereo unspecified), the “Percent Effect” value is on record as 1.026%.
For `Cc1cnn(CC2CCCN2C(=O)c2n[nH]c3ccccc23)c1` (stereo unspecified), the “Percent Effect” value is listed as -56.22%.
Turning to `O=S(=O)(Cc1ccccc1Cl)NCCCN1CCCC1`, the “Percent Effect” value amounted to 78.29%.
On to `CN(Cc1ccc([S+](C)[O-])cc1)c1cncc(Br)c1` (stereo unspecified), for which the “Percent Effect” value is -68.65%.
As for `c1ncn(CC2CCCN(Cc3noc(C4CC4)n3)C2)n1` (stereo unspecified), the figure is -140.8%; as for `CCn1ccnc1CNCC(c1ccc(C)s1)N1CCOCC1` (stereo unspecified), 52.86%.
As for `CN(C)CCn1ccnc1C1CCCN(c2cc(N)ncn2)C1` (stereo unspecified), the figure is -56.5%; as for `Cc1cccc(CN2CCOCC3(CCN(C4CCOCC4)C3)C2)n1.O=C(O)C(F)(F)F.O=C(O)C(F)(F)F.O=C(O)C(F)(F)F` (stereo unspecified), 40.9%; as for `O=C(NC1CC2(CCN(CCO)CC2)c2ccccc21)c1ccncc1.O=C(O)C(F)(F)F.O=C(O)C(F)(F)F` (stereo unspecified), -81.16%.
Regarding `CSCC(=O)NC1(c2cccc(Cl)c2)CC1`, the “Percent Effect” value came out at -138.1%.
As to `CC(C)Nc1nc(N2CCCC2)nc2c1CN(c1ncc(F)cn1)CC2`, the “Percent Effect” value is recorded as 23.23%.
As for `COc1ccc(CN2CCCC2)cc1Oc1ccc(NC(C)=O)cc1`, the figure is -51.76%; as for `CCc1cccc2cc(CNCCCN3CCOCC3)c(=O)[nH]c12`, -14.92%.
As to `CS(=O)(=O)NC1CC2(CCN(CCF)CC2)Oc2ccccc21.O=C(O)C(F)(F)F` (stereo unspecified), the “Percent Effect” value worked out at -76.24%.
`O[C@H]1[C@H](NCCSc2ccccn2)c2ccccc2C12CCNCC2`: the “Percent Effect” value stood at 23.57%.
Consider `Cc1cccc(C2(NC(=O)CCN3C(=O)CCC3=O)CCCC2)c1`, for which the “Percent Effect” value is listed as -32.71%.
Consider `COc1ccc(CC(C)(O)CNC(=O)Cc2cccs2)cc1` (stereo unspecified), for which the “Percent Effect” value was -86.25%.
As to `N#Cc1c[nH]nc1NCc1ccc2c(c1)OCO2`, the “Percent Effect” value is -94.84%.
Regarding `Cc1ccc(NC(=O)NCCc2cnn(C)c2)c(N(C)C)n1`, the “Percent Effect” value was -69.56%.
As to `CCN1CCN(S(=O)(=O)c2cc(Cl)c(Cl)cc2C)CC1`, the “Percent Effect” value was 69.76%.
For the compound `CCN(C(=O)Nc1nncs1)C(C)c1cccc(OC)c1` (stereo unspecified), the “Percent Effect” value is on record as -32.07%.
In the case of `CCOc1ncccc1CNS(=O)(=O)c1ccc2c(c1)CCO2`, the “Percent Effect” value is on record as -29.02%.
In the case of `Cc1cccc(-n2nnnc2C(C)(C)Nc2ccccc2C)c1`, the “Percent Effect” value is recorded as -66.56%.
In the case of `Cc1ccc(C)c(S(=O)(=O)N2CCN(C)C3(CCC(=O)N(C)CC3)C2)c1` (stereo unspecified), the “Percent Effect” value is recorded as -116.8%.
Regarding `COc1cc(C2CC(=O)Nc3c2c(=O)[nH]n3C2CCCCC2)ccc1O` (stereo unspecified), the “Percent Effect” value is -62.17%.
As for `Cc1c(CNC2CCN(c3ccccc3OC(F)F)C2)cnn1C` (stereo unspecified), the “Percent Effect” value turned out to be 69.48%.
As to `O=C(NCc1ccco1)[C@H]1CC[C@@H]2[C@@H](CCN2Cc2cccnc2)O1.O=C(O)C(F)(F)F.O=C(O)C(F)(F)F`, the “Percent Effect” value was -37.9%.
Regarding `CN1CCC(N(Cc2ccco2)S(=O)(=O)c2cc(Br)ccc2Br)CC1`, the “Percent Effect” value stood at 75.01%.
In the case of `CC(C)COCCNC1CCN(c2ccccn2)CC1`, the “Percent Effect” value was determined as 60.11%.
On to `CC(C)c1noc(C2CCN(C(=O)c3cccs3)CC2)n1`, for which the “Percent Effect” value is listed as -59%.
For the compound `CC(C)CC(NCc1cccs1)c1ccccn1` (stereo unspecified), the “Percent Effect” value was -24.93%.
Consider `CCO[C@H]1COC[C@@H]1NC(=O)CCc1nc(-c2ccccc2)no1`, for which the “Percent Effect” value is -93.65%.
On to `CN(C)S(=O)(=O)N1CC[C@]2(O)CCN(Cc3cc(F)cc(F)c3)C[C@@H]2C1`, for which the “Percent Effect” value is given as -90.9%.
For `CN1CCOC(CNCc2cccc(OCC(F)(F)F)c2)C1` (stereo unspecified), the “Percent Effect” value was found to be 11.83%.
As for `O=C(NCc1cccs1)[C@H]1CC[C@@H]2[C@@H](CCN2Cc2ccoc2)O1.O=C(O)C(F)(F)F`, the figure is 4.133%; as for `FC1(F)CCNCC12CCN(c1ccccn1)C2` (stereo unspecified), 56.42%; as for `CN(C)CCN(Cc1ccc(Cl)cc1)C(=O)c1ccn(C)c(=O)c1`, -75.96%.
For the compound `Cc1cc(C)cc(NCCC(=O)NC2CCCCC2)c1`, the “Percent Effect” value is on record as -32.74%.
For `Cc1cc(CN(C)CC2CCCN(CCc3ccc(Cl)cc3)C2)[nH]n1` (stereo unspecified), the “Percent Effect” value was -73.95%.
For the compound `Cn1ncc2c(NC3CCCN(C(=O)C4CC4)C3)nc(C(C)(C)C)nc21` (stereo unspecified), the “Percent Effect” value is reported as -80.8%.
On to `CO[C@H]1CCN(c2ncccn2)[C@H]1Cc1ccccc1`, for which the “Percent Effect” value is recorded as -101.2%.
Take `Oc1ccc(Cl)cc1CNCc1ccccc1Cl`: the “Percent Effect” value stood at 75.8%.
As for `CNC(=O)c1cn2cc(-c3cccc(Cl)c3)n(CC3CC3)c(=O)c2n1`, the figure is 19.26%.
Consider `COCCC1(C(=O)O)CCCN(C(=O)c2cc(F)ccc2OC)C1` (stereo unspecified), for which the “Percent Effect” value is reported as -162.1%.
